Results as given in PubChem BioAssay (NCI).
“And” between values parts separate entries of the source, which are not always exact repeats. Equal values may be shown once. Compounds without any hit were thinned out: in the full panel of roughly 83,000, 20% have a hit.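 Plates (96-well) were seeded with cells, treated with compound at one concentration, and incubated for 48 hours before percent growth was determined.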 Unmarked numbers belong to inactive results. The source made the active and inactive calls. Rule for the calls: active = growth percent below 10; inactive = the rest.

Each compound was assayed on MDA-MB-468 breast (assay: NCI-60 one-dose screen, 48 h (100 = growth as untreated, 0 = no growth, -100 = all killed)). Settings: 10 µM unless noted.

In order of falling growth:
1. N#CC1=C(N)OC2=C(C(=O)CCC2)C1c1ccco1 (stereo not given)  115%
2. CCOC(=O)C1=C(C)NC(SCc2cc(=O)oc3ccc(F)cc23)=N[C@@H]1c1cccc2ccccc12  113%
3. CCCCN(CCCC)CCCO  106%
4. CCCCCN(CCCCC)C(=O)C(CCC(=O)O)NC(=O)c1ccc(Cl)c(Cl)c1 (stereo not given)  106%
5. COC(=O)c1[nH]c(=O)c(C#N)c(C(=O)OC)c1C(=O)c1ccccc1  102%
6. CCCC(C(=O)OCC)C(C)OC(=O)OCC (stereo not given)  101%
7. O=c1c2cc(-c3ccccc3)sc2nc2sc(-c3ccccc3)nn12  101%
8. Cc1cccc(NC2=C(C#N)C(=O)NC3(CCCC3)S2)c1  101%
9. CCCCCCC(C)N(CC(C)(C)O)C(=O)c1ccc([N+](=O)[O-])cc1 (stereo not given)  96.1%
10. O=C(O)CCNC1CCCCC1  93.1%
11. C(=C\c1ccncc1)/c1ccncc1  92.6%
12. O=C(Nc1ccccc1)Nc1ncnc2c1ncn2-c1ccc(Cl)cc1  92.2%
13. COc1ccc(NC(=O)c2cc(NCc3cc(O)ccc3O)ccc2O)cc1  88.5%
14. FC(F)(F)c1cc(-c2nnc3n2N=C(Cl)CS3)cc(C(F)(F)F)c1  84.4%
15. COc1cc(-c2cnc3nonc3n2)c(OC)c2c1OCO2  83.5%
16. NS(=O)(=O)c1ccc(C(=O)N/N=C(\CS(=O)(=O)c2ccccc2)c2cc3cc(Br)ccc3o2)cc1  78.9%
17. COc1cccc(NC(=O)c2cccc(C3CCc4c(cc(OC)c(OC)c4OC)O3)c2)c1 (stereo not given)  71.5%
18. O=C(NCCNc1nccc(-c2c(-c3cccc(F)c3)nc3sccn23)n1)c1ccc(Cl)cc1  67.8%
19. COc1ccc(-c2csc(NC(=O)CN3CCN(CCO)CC3)n2)cc1NS(=O)(=O)c1cccc2c(N(C)C)cccc12  55.6%
20. CCOc1cccnc1/C=N/NC(N)=S  52.7%
21. Cc1ccc2c(n1)C(=O)C(Cl)=C(Nc1ccc(C#N)cc1)C2=O  51.4%
22. NS(=O)(=O)c1ccc(Nc2nc(N/N=C/c3ccc4c(c3)OCO4)nc(Nc3ccccc3)n2)cc1  46.4%
23. COc1ccc2nc(Cl)c(Cn3nnc(Cc4ccccc4)n3)cc2c1  29.9%
24. CCCCCCCCCCCCCC[N+](C)(C)CCCCCCCCCCCCCC  21.4%
25. COc1ccc(S(=O)(=O)Nc2cc(/C=C\c3cc(OC)c(OC)c(OC)c3)cc(OC)c2OC)cc1  19.5%
26. COc1ccc2c(c1)/C(=N/c1n[nH]c(=S)s1)C(=O)N2  17.1%
27. Cc1nc2sc(C(=O)Nc3cccc(Cl)c3)c(N)c2cc1C(O)c1ccccc1 (stereo not given)  15.3%
28. C=CN(C(=O)N1CCN(c2cc3c(cc2F)c(=O)c(C(=O)O)cn3C2CC2)CC1)c1nc(-c2ccc(OC)cc2)cs1  13.4%
29. COc1ccc(-c2c[nH]c(C(=O)O)c2-c2cc(OC)c(OC)c(OC)c2)cc1  11.8%
30. N#Cc1ccc(/C=N/NC(=O)c2[nH]c3ccc(Br)cc3c2-c2ccccc2)s1  11.4%

In the case of `[O-][N+](=Nc1cccc(Cl)c1)c1cccc(Cl)c1`, the growth is reported as -25% (active).
`Cc1c(C(=O)CCl)c(=O)n(-c2ccccc2)n1C` was tested, and the growth was -19.1% (active).
For `Cl.Fc1c[c-]c(-c2ccccn2)c(F)c1.[Pt].c1ccc([PH+](CC[PH+](c2ccccc2)c2ccccc2)c2ccccc2)cc1`, the growth was -79.2% (active).
With `Cc1ccc2sc3c(c2c1)OC(N)=C(C#N)C3c1ccc(Cl)cc1` (stereo not given) the growth was -18.7% (active).
`Nc1nc(-c2cccc([N+](=O)[O-])c2)c(N=Nc2ccc(Br)cc2)s1` was tested, and the growth was -45.7% (active).
For `COc1ccc(CCN(C)CCCC(C#N)(c2ccc(OC)c(OC)c2)C(C)C)cc1OC` (stereo not given), the growth was 97.9% and 89.5%.
`Cc1nn(-c2ccccc2)c2ncnc(N/N=C/c3ccccc3O)c12` was tested, and the growth was -31.7% (active).
With `O=C(Nc1ccc(Cl)cc1F)c1cc(Br)ccc1O` the growth was 0.453% (active).
`O=C1/C(=C/c2ccc(Cl)cc2Cl)CN(S(=O)(=O)c2ccccc2)C/C1=C\c1ccc(Cl)cc1Cl` was tested, and the growth was -24.5% (active).
With `Cc1ccsc1-c1ccc2c(c1)COC2(CCCN(C)C)c1ccc(F)cc1` (stereo not given) the growth was -8.34% (active).
